Results reported in PubChem BioAssay (NCI).
Compounds without any hit were thinned out: in the full panel of roughly 83,000, 20% have a hit.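 For each line, cells grew in 96-well plates with the test compound present at a single concentration for 48 hours.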 Values without a mark were called inactive. Calls of active or inactive are those of the source. How the source made its calls: active means growth percent below 10; inactive means the rest.

What was measured:
Experiment in all cases: NCI-60 one-dose screen, 48 h (100 = growth as untreated, 0 = no growth, -100 = all killed)
Details in all cases: 10 µM
[1] = test system: HCT-15 colon
[2] = test system: HT29 colon
[3] = test system: SNB-75 CNS
[4] = test system: SNB-19 CNS
[5] = test system: U251 CNS
[6] = test system: PC-3 prostate
[7] = test system: SK-MEL-5 melanoma
[8] = test system: UACC-62 melanoma
[9] = test system: LOX IMVI melanoma
[10] = test system: SK-MEL-28 melanoma

COc1ccc(-c2cc(-c3ccc(Cl)cc3)nc(SCCCC(=O)NO)n2)cc1
growth [1]: 14.5% | growth [2]: 13.3% | growth [3]: -6% (active) | growth [4]: 13.5% | growth [5]: 5.21% (active) | growth [6]: 0.504% (active) | growth [7]: -52.5% (active) | growth [8]: -57.2% (active) | growth [9]: -24.9% (active) | growth [10]: 31.9%

COc1ccc(/C=C2\CCCC3=C2NC(N)=NC3c2ccc(OC)c(OC)c2)cc1OC (stereo not given)
growth [1]: 35.9% | growth [2]: 24.2% | growth [3]: 63.9% | growth [4]: 88.7% | growth [5]: 37.8% | growth [6]: 61.5% | growth [7]: 39.7% | growth [8]: 52.8% | growth [9]: 12.9% | growth [10]: 65.3%

COc1ccc(/C=C/c2nnc(/C=C/c3ccc(OC)c(OC)c3)o2)cc1OC
growth [1]: 21.6% | growth [2]: -7.7% (active) | growth [3]: 38.4% | growth [4]: 14.8% | growth [5]: 16.2% | growth [6]: 31.5% | growth [7]: 2.81% (active) | growth [8]: 9.17% (active) | growth [9]: 4.41% (active) | growth [10]: 30.6%

CN(C)CCOc1ccccc1NC1=C(Cl)C(=O)C(Nc2ccccc2OCCN(C)C)=C(Cl)C1=O
growth [1]: 79.7% | growth [2]: 15% | growth [3]: 107% | growth [4]: 93.9% | growth [5]: 68.6% | growth [6]: 84.3% | growth [7]: 93.6% | growth [8]: 95.6% | growth [9]: -65.7% (active) | growth [10]: 109%

C=CCNCCN1C(=O)c2ccc3c4c(ccc(c24)C1=O)C(=O)N(CCNCC=C)C3=O
growth [1]: -67.4% (active) | growth [2]: -44.9% (active) | growth [3]: -37.9% (active) | growth [4]: -88.1% (active) | growth [5]: -89.4% (active) | growth [6]: -7.8% (active) | growth [7]: -95.4% (active) | growth [8]: -74.9% (active) | growth [9]: -78.8% (active) | growth [10]: -57% (active)

O=C(Nc1ccc(OS(=O)(=O)c2ccccc2)cc1)C1CCCCC1
growth [1]: 67.7% | growth [2]: 39.3% | growth [3]: 95.7% | growth [4]: 89.2% | growth [5]: 69.6% | growth [6]: 72.7% | growth [7]: 77.1% | growth [8]: 89.5% | growth [9]: 86.2% | growth [10]: 91.7%

COc1cc(-c2nn(-c3cccc(NC(=O)NCCNS(=O)(=O)c4ccc(Cl)cc4)c3)cc2-c2ccncc2)ccc1Cl
growth [1]: 26.5% | growth [2]: -24.4% (active) | growth [3]: 0.927% (active) | growth [4]: 38.1% | growth [5]: -0.109% (active) | growth [6]: 7.5% (active) | growth [7]: -74.6% (active) | growth [8]: 25.6% | growth [9]: -0.864% (active) | growth [10]: 21.4%

Cc1ccc(S(=O)(=O)N(C)CCCCCC(=O)O)cc1
growth [1]: 97.8% | growth [2]: 92.5% | growth [3]: 94% | growth [4]: 108% | growth [5]: 104% | growth [6]: 98.2% | growth [7]: 105% | growth [8]: 106% | growth [9]: 95.4% | growth [10]: 105%

COc1ccc2cc(-c3nc4ccccc4s3)c(Cl)nc2c1OC
growth [1]: 97% | growth [2]: 104% | growth [3]: 82.1% | growth [4]: 93.9% | growth [5]: 107% | growth [6]: 92.6% | growth [7]: 92.9% | growth [8]: 91.1% | growth [9]: 90.6% | growth [10]: 107%

CCC(c1ccc(OC)cc1)C(CC)c1ccc(O)c(CN2CCN(C)CC2)c1 (stereo not given)
growth [1]: 1.58% (active) | growth [2]: 12.1% | growth [3]: 56.9% | growth [4]: 74.5% | growth [5]: 29.8% | growth [6]: 45.1% | growth [7]: 4.57% (active) | growth [8]: -30.5% (active) | growth [9]: 46.2% | growth [10]: -13.2% (active)

CC[C@@H](C(=O)[C@@H](C)[C@@H](O)[C@H](C)[C@@H]1O[C@@H]([C@@H](CC)C(=O)O)CC[C@@H]1C)C1O[C@]2(C=CC(=O)[C@]3(CC[C@@](C)([C@H]4CC[C@](O)(CC)[C@H](C)O4)O3)O2)[C@H](C)C[C@@H]1C (stereo not given in full)
growth [1]: 23.8% | growth [2]: 30.5% | growth [3]: 19.2% | growth [4]: 11.6% | growth [5]: 24% | growth [6]: 27.4% | growth [7]: -91.7% (active) | growth [8]: -32.5% (active) | growth [9]: 35.4% | growth [10]: -81.2% (active)

CCN(CC)CCNc1ccc(C)c2sc3cc(Cl)ccc3c(=O)c12
growth [1]: 26.6% | growth [2]: -25% (active) | growth [3]: 59.8% | growth [4]: 47% | growth [5]: 16.5% | growth [6]: 34.9% | growth [7]: 14.1% | growth [8]: -67% (active) | growth [9]: -84.5% (active) | growth [10]: -59.3% (active)

CCCN1CN2C(=O)N3CN(CCC)CN4C(=S)N(C1)C2C34 (stereo not given)
growth [1]: 98.2% | growth [2]: 99.5% | growth [3]: 81% | growth [4]: 101% | growth [5]: 97.3% | growth [6]: 91.5% | growth [7]: 107% | growth [8]: 98% | growth [9]: 103% | growth [10]: 93.4%

CC(C)N(CCOc1ccc(-c2nc3sccn3c2-c2ccnc(S(C)(=O)=O)n2)cc1)C(C)C
growth [1]: 92.8% | growth [2]: 60.3% | growth [3]: 83.5% | growth [4]: 107% | growth [5]: 91.4% | growth [6]: 62.5% | growth [7]: 39.2% | growth [8]: 83.9% | growth [9]: 72.7% | growth [10]: 104%

COc1ccc(Cc2cnc(N)nc2N)cc1OC
growth [1]: 101% | growth [2]: 99% | growth [3]: 79.4% | growth [4]: 100% | growth [5]: 97.1% | growth [6]: 88.6% | growth [7]: 101% | growth [8]: 96.9% | growth [9]: 97% | growth [10]: 119%

NS(=O)(=O)c1ccc(N2N=C(c3ccccc3)CCC2=O)cc1
growth [1]: 109% | growth [2]: 98.6% | growth [3]: 108% | growth [4]: 94.7% | growth [5]: 104% | growth [6]: 105% | growth [7]: 105% | growth [8]: 106% | growth [9]: 108% | growth [10]: 120%
